# PubChem BioAssay (Tox21)
# Calls of active or inactive are those of the source. Entries that show only a call come without a potency. The call rests on the fitted dose curve.
# Experiment: qHTS assay to identify small molecule agonists of the sonic hedgehog signaling (Shh) pathway (AID 1259368); further: nearly all actives have a fitted effect of over 15% in size
# Conditions: NIH/3T3 Gli1-Luc reporter, luciferase, 24 h; series mostly up to 92.4 µM
# Source text: National Center for Advancing Translational Sciences [NCATS]
# NIH Chemical Genomics Center [NCGC]
# U.S. Environmental Protection Agency [EPA]
# National Institutes of Environmental Health Sciences [NIEHS]
# National Toxicology Program [NTP]
# The sonic hedgehog (Shh) pathway is essential for normal embryonic development. Dysregulation of the Shh pathway can cause severe developmental defects in organs. Therefore chemicals that interfere with the pathway are potential developmental toxicants. A cell line designated 3T3Gli1-Luc (DMB/OARSA/CFSAN/FDA, Laurel, MD), a NIH/3T3 derived clone containing stably integrated Gli1-Luc reporter is used to detect chemical interference of the Shh pathway, by changes in the expression of the firefly Luc gene under the control of the Gli1 transcriptional response element. This cell line was used to screen Tox21 libraries for identifying and prioritizing the potential developmental toxicants that interfere Shh pathway.
# 3T3 Gli1-Luc cells were dispensed at 2,000 per well in 5uL of culture medium into white solid bottom 1536-well plates (Greiner Bio-One, Monroe, NC) using a Multidrop Combi (Thermo Scientific, Waltham, MA) dispenser. The assay plates were incubated at 37 C and 5% CO2 for 4hr, and then 23nL of compounds dissolved in DMSO and positive control were transferred using a Pintool station (Wako, San Diego, CA). The assay plates were incubated at 37C and 5% CO2 for 24hr. For luciferase read, 4uL of Amplite Luciferase reporter gene assay reagent (AAT Bioquest, Inc. Sunnyvale, CA) was added to each well of the assay plates using Flying Reagent Dispenser (FRD, Aurora Discovery, San Diego, CA) and incubated at room temperature for 30min. The luminescence signal was measured using a ViewLux plate reader (Perkin Elmer, Shelton, CT).
# Potency means the concentration at half of the fitted maximal effect.
row,SMILES,Potency
1,Nc1nc2ccc(OC(F)(F)F)cc2s1,inactive
2,CC(=O)Oc1cccc(O)c1,inactive
3,O=C(O)CCC(=O)c1ccc(-c2ccccc2)cc1,inactive
4,CCCCCCCC(=O)Oc1c(Br)cc(C#N)cc1Br,inactive
5,COC(C)(C)OC,inactive
6,Cc1oc(=O)oc1COC(=O)[C@@H]1N2C(=O)[C@@H](NC(=O)[C@H](N)c3ccccc3)[C@H]2SC1(C)C,inactive
7,CCN(CC)CCOc1ccccc1C(=O)CCc1ccccc1,inactive
8,Cc1ccc(N(CCO)CCO)cc1,inactive
9,CCN(CC)c1cccc(O)c1,inactive
10,CCNc1nc(N)nc(Cl)n1,inactive
11,Cc1ccc2nc(N)[nH]c(=O)c2c1Sc1ccncc1,inactive
12,CC(C)COC(=O)c1ccc(O)cc1,inactive
13,ClC1=C(Cl)C1(Cl)Cl,inactive
14,CCCCC[C@H](O)/C=C/[C@H]1[C@H](O)CC(=O)[C@@H]1C/C=C\CCCC(=O)O,10.6 µM (active)
15,CC[C@H]1OC(=O)[C@H](C)[C@@H](O[C@H]2C[C@@](C)(OC)[C@@H](O)[C@H](C)O2)[C@H](C)[C@@H](O[C@@H]2O[C@H](C)C[C@H](N(C)C)[C@H]2O)[C@](C)(O)C[C@@H](C)/C(=N\OCOCCOC)[C@H](C)[C@@H](O)[C@]1(C)O,inactive
16,O=C1CC[C@@H](C(=O)O)N1,inactive
17,CCCCCCCCCCCCCCCC(=O)OCC,inactive
18,OCC(CO)n1cnc(-c2ccc(F)cc2)c1-c1ccnc(Oc2ccccc2)n1,inactive
19,CC(=O)OCCC(C)CC(C)(C)C (stereo not given),inactive
20,CC/C=C\C/C=C\C/C=C\CCCCCCCC(=O)OCC,inactive

row,SMILES,Potency
1,CCC(CO)(CO)[N+](=O)[O-],inactive
2,CC(C)(C)S,inactive
3,Nc1nc(-c2ccc([N+](=O)[O-])cc2)cs1,inactive
4,CCCCCC,inactive
5,O=C1[C@@H]2[C@H]3CC[C@H](C3)[C@@H]2C(=O)N1CCCCN1CCN(c2ncccn2)CC1,inactive
6,O=C(C(=O)c1ccco1)c1ccco1,inactive
7,CCCCCCCCCCCCCCCCCC(=O)OCC(CC)CCCC (stereo not given),inactive
8,C=CCOC(=O)COCCC(C)C,inactive
9,O=C(CCS)OCC(COC(=O)CCS)(COC(=O)CCS)COC(=O)CCS,inactive
10,O=[N+]([O-])C1(Br)COCOC1,inactive
11,COC(CC(C)CCCC(C)(C)O)OC (stereo not given),inactive
12,O=C(O)c1cccc(C[C@@H]2COc3ccc(OCc4nc5cc(F)ccc5s4)cc3[C@@H]2O)c1,inactive
13,C=C(C)c1ccccc1,inactive
14,CC(C)(O)c1coc(S(=O)(=O)NC(=O)Nc2c3c(cc4c2CCC4)CCC3)c1,inactive
15,CCN(CC)CCOC(=O)C(c1ccccc1)c1ccccc1,inactive
16,Cc1ccc2c(c1)CCCN2,inactive
17,CN=C(N)NC(=O)Nc1c(C)cccc1C,inactive
18,Cc1ccc(S(=O)(=O)NC(=O)NC2CCCCC2)cc1,inactive
19,CC(=O)NNC(C)=O,inactive
20,O=C(O)CO,inactive
